# Shown are actives, neighbours in structure and some others; about 3.2% of the full set was active somewhere.
# VDR inhibitor: blocks the human vitamin D receptor; Potency, µM, usual class: inhibitors; VDR-SRC2-3 peptide fluorescence polarization, 2 h; 400,000 tested, 0.93% active; AID 504847; P11473
# Target sequence (P11473 whole entry, looked up): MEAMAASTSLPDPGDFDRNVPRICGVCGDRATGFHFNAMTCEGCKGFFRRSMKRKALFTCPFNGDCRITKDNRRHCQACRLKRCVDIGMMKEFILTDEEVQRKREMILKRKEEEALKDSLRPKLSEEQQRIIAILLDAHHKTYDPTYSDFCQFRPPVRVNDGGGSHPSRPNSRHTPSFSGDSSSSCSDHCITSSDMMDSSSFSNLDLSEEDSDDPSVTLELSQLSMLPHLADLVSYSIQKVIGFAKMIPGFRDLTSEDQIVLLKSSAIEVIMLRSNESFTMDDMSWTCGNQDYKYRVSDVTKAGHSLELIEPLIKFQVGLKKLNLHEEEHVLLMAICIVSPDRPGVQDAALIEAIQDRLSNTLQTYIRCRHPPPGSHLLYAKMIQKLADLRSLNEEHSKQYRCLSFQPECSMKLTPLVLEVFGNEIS
#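 The screen uses fluorescence polarization to detect compounds that interfere with recruitment of the SRC2-3 coactivator peptide to VDR; plates are read after 2 h at room temperature.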
# USP2a inh: inhibitors of human ubiquitin-specific protease USP2a; Potency, µM (top dose mostly 38.3 µM), hits mostly inhibitors; O75604; USP2 core, Ub-CHOP2 coupled fluorogenic reporter, 485/531; AID 463254; 330,000 tested, 0.01% active
#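 Deubiquitinase activity read as fluorescence (485/531 nm) after Ub-CHOP2 cleavage activates the enterokinase reporter on its substrate; USP2 core 10nM, Ub-CHOP2 and substrate 25nM each, 30min compound preincubation then 60min RT; data normalized to NEM, curves fitted.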
# FBPA coupling cs: inhibits coupling enzyme system, counter-screen for aldolase hits. coupling enzyme system counterscreen, AmpLite Red fluorescence. activity change, negative = inhibition, % at 58.2 µM, hits read low. 290,000 tested, 0.67% active; in the data active = activity change below about -30%
#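 Activity here indicates interference with the coupling reaction, not aldolase inhibition. Compounds at 57.5 uM final met coupling enzymes for 10 min at RT; substrate and AmpLite Red detection followed, with a 525/598 nm fluorescence read after 20 min.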
# GALK inh: blocks human galactokinase activity | P51570 | Purified GALK, Kinase-Glo residual ATP luminescence | Potency, µM (doses to about 57.5 µM), most hits filed as inhibitors | 270,000 tested, 0.007% active
#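 Compounds were pin-transferred into ATP buffer (35 uM final), then GALK plus galactose (5 nM, 100 uM final) was added. After 1 h at room temperature, Kinase-Glo Plus was added and luminescence read after 10 min.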
# USP1 inh: blocks the human USP1/UAF1 deubiquitinase complex. O94782. recombinant USP1/UAF1, Ub-Rhodamine cleavage fluorescence. Potency, µM (top dose mostly 57.1 µM), usual class: inhibitors. 390,000 tested, 0.23% active; also: nearly all actives have a fitted effect of over 60% in size
#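 USP1/UAF1 complex at 1 nM was preincubated with compound for 15 min at room temperature, then Ub-Rho substrate (150nM final) was added. Fluorescence (480/540 nm) was read kinetically, 6 reads every 60 seconds.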
# PLK1 PBD block: inhibitors of human PLK1 polo-box domain binding | P53350 | Plk1 PBD binding of FITC phosphopeptide, fluorescence polarization | Potency, µM, most hits filed as inhibitors | 360,000 tested, 2.8% active; also: series mostly up to about 57 µM; nearly all actives have a fitted effect of over 65% in size
# A number is an active result; - = inactive; ? = inconclusive; . = no result given. Unless noted, calls follow the shape of the dose curve; as a rule, active = well fitted curve in the direction sought with a large enough effect; inconclusive = small, poorly fitted or top-dose-only effect, or another doubt; inactive = no such curve, though single readings can be large; an effect the other way counts as inactive or inconclusive.
SMILES,VDR inhibitor,USP2a inh,FBPA coupling cs,GALK inh,USP1 inh,PLK1 PBD block
Cc1ccc(NC(=O)Cn2cc(C(=O)c3ccccc3)c3ccccc32)c(C)c1,-,.,.,.,-,.
CCN1C(=O)C(=Cc2ccc(C)s2)C(=O)N(CC)C1=S,?,-,-,.,-,0.53µM
CC(C(=O)c1cn(C)c2ccccc12)c1ccccc1 (centres undefined),-,-,-,-,-,-
[O-]/[N+](=C/c1cccnc1)c1ccc(Br)cc1,45µM,-,-,-,-,11µM
Cc1nc2cc(-c3ccc(Cl)cc3)nn2c(C)c1CCC(=O)N1CCC2(CC1)OCCO2,-,.,.,.,-,-
CCC(c1nnnn1C1CCCC1)N1CCC2(CC1)C(=O)NCN2c1ccccc1 (centres undefined),.,.,.,.,.,-
CC1=CC(=O)NP(=O)(Oc2ccc3ccccc3c2)N1 (centres undefined),-,-,-,-,-,6.7µM
CC(C(=O)c1ccc2ccccc2c1)N1CCCCC1 (centres undefined),-,-,-,-,-,-
CN1c2ccc([N+](=O)[O-])cc2CC2(C(=O)NC(=O)N(c3ccccc3)C2=O)C1c1ccccc1 (centres undefined),-,-,-,-,-,-
CCOP(=O)(OCC)C(NC(=O)C(Cl)Cl)C(Cl)(Cl)Cl (centres undefined),-,-,-,-,-,-
CN1C[C@H](C(=O)N[C@]2(C)O[C@@]3(O)[C@@H]4CCCN4C(=O)[C@H](Cc4ccccc4)N3C2=O)C[C@@H]2c3cccc4[nH]cc(c34)C[C@H]21,-,.,.,.,.,.
C=CCc1cc(C=C2C(=O)NC(=O)NC2=O)cc(OC)c1OCc1ccc(C(=O)O)cc1,89µM,-,-,-,-,12µM
Cc1ccc(-c2nn(Cc3ccccc3)cc2C=O)cc1,-,-,-,-,?,-
Cc1[nH]n(-c2ccccc2)c(=O)c1C(C[N+](=O)[O-])c1ccccc1Cl (centres undefined),-,-,-,-,?,15µM
COC(=O)C1=C(c2ccc(C(C)=O)cc2)C[C@@H]2CC[C@H]1N2C(=O)N1CCOCC1,-,-,.,.,-,-
N#CC(C#N)=NNc1ccc(OC(F)(F)F)cc1,0.89µM,.,-,.,.,.
CCOC(=O)[C@]12Cc3ccsc3[C@H]1N(Cc1ccccc1)C(=O)c1ccccc12,-,.,.,.,?,-
Oc1ccc(/C=N/NP(=S)(c2ccccc2)c2ccccc2)cc1,-,-,-,-,-,24µM
COc1ccc(Cl)cc1NC(=O)CCn1c(=O)oc2ccccc21,-,-,.,-,-,?
C[n+]1c(-c2ccccc2)c2cc(N)ccc2c2ccc(N)cc21,-,-,-39,.,?,-
C=CCc1cc(C=C2C(=O)N(C)C(=O)N(C)C2=O)cc(OCC)c1OCc1ccccc1,?,-,-,.,?,7.5µM
C[C@@H]1CC[C@@]2(NC1)O[C@H]1C[C@H]3[C@@H]4CC=C5C[C@@H](O)CC[C@]5(C)[C@H]4CC[C@]3(C)[C@H]1[C@@H]2C,-,-,-,-,-,-
Cc1[nH]n(-c2ccccc2)c(=O)c1C(c1ccc([N+](=O)[O-])cc1)c1c(C)[nH]n(-c2ccccc2)c1=O,?,-,-,-,?,7.5µM
CC(=O)OC1CC2C(C)(C)C(=O)C=C[C@]2(C)C2CC[C@]3(C)C(=CC(=O)OC3c3ccoc3)[C@]12C (some centres undefined),20µM,.,-,.,.,.
CCOC(=O)[C@]12Cc3cc(Cl)ccc3[C@H]1N(C(C)C)C(=O)c1ccccc12,.,.,.,.,.,9.5µM
SMILES,VDR inhibitor,USP2a inh,FBPA coupling cs,GALK inh,USP1 inh,PLK1 PBD block
O=P(Oc1ccccc1)(Oc1ccccc1)N1CCOCC1,-,.,.,.,-,-
CCOP(=S)(OCC)SCn1c(=O)oc2cc(Cl)ccc21,35µM,.,-,.,.,.
CCOC(=O)[C@]12Cc3cc(Cl)ccc3[C@H]1N(CC(=O)OC)C(=O)c1ccccc12,.,.,.,.,.,4.2µM
CCCCCCCCCC[N+](C)(C)CCCCCCCCCC,-,.,.,.,.,.
CCOC(=O)[C@]12Cc3cc(OC)ccc3[C@H]1N(C1CCCCC1)C(=O)c1ccccc12,.,.,.,.,.,3µM
CC1CCCCN1C(=O)Cn1cc(C=C2C(=O)N(C)C(=O)N(C)C2=O)c2ccccc21 (centres undefined),-,?,.,-,?,17µM
c1csc(C2(N3CCCCC3)CCCCC2)c1,-,.,.,.,.,.
CCOC(=O)[C@]12Cc3cc(OC)c(OC)cc3[C@H]1N(Cc1ccccc1)C(=O)c1ccccc12,-,.,.,.,?,-
CC12CCC3C(CCC4(O)CC(O)CCC34C=O)C1(O)CCC2C1=CC(=O)OC1 (centres undefined),-,.,.,.,-,-
CCN(CC)C(=O)Cn1cc(C=C2C(=O)N(C)C(=O)N(C)C2=O)c2ccccc21,-,?,-,-,-,30µM
COc1cc(/C=N/NP(=S)(c2ccccc2)c2ccccc2)ccc1O,-,-,-,-,-,?
O=P1(NCc2ccco2)COc2ccccc2OC1,-,-,-,-,-,-
COC(=O)C1=C(c2ccc(OC)c(OC)c2)C[C@@H]2CC[C@H]1N2C(=O)NCCOc1ccc(OC)cc1,-,-,.,.,-,-
CCOC(=O)[C@]12Cc3cc(Cl)ccc3[C@H]1N(C1CCCCC1)C(=O)c1ccccc12,.,.,.,.,.,1.9µM
C=C(C)C1Cc2c(ccc3c(=O)c4c(oc23)COc2cc(OC)c(OC)cc2-4)O1 (centres undefined),-,.,-,.,.,.
CCOC(=O)[C@]12Cc3cc(Cl)ccc3[C@H]1N(C)C(=O)c1ccccc12,.,.,.,.,.,-
COc1ccccc1CN1CCN(C(=O)COc2cccc(C)c2)CC1,-,-,-,-,-,-
COc1ccc(CN2CCCC(C(=O)c3ccc(Cl)cc3)C2)c(OC)c1 (centres undefined),?,-,-,-,-,24µM
CN1OC[C@@H]2CN[C@H](c3ccc(Br)cc3)C[C@@H]21,.,.,.,.,-,-
COc1ccc(C(=O)C2CCCN(Cc3ccon3)C2)c(OC)c1 (centres undefined),-,-,-,-,-,-
N#CC(C#N)=NNc1cccc(Cl)c1,.,.,-,.,.,.
O=C(CCN1CCN(c2ccccc2)CC1)c1ccc(Br)cc1,89µM,-,-,-,-,8.4µM
CC(C(N)=O)N1CC(c2ccc(Cl)cc2)CC1=O (centres undefined),-,-,-,-,-,-
COc1cc(C2SCC(=O)Nc3c2c(C)nn3-c2ccccc2)cc(OC)c1OC (centres undefined),-,-,-,-,-,-
c1cc(Cc2cnc[nH]2)ccn1,-,.,-,.,.,.
CN1[C@@H](CC(=O)c2ccccc2)CCC[C@@H]1C[C@@H](O)c1ccccc1,-,.,-,.,.,.
COc1ccc(CN2CCCC(C(=O)c3cccc(Cl)c3)C2)cc1 (centres undefined),-,-,-,-,-,-
